Experimental findings from ChEMBL document CHEMBL4513216, “Probing the Open Global Health Chemical Diversity Library for Multistage-Active Starting Points for Next-Generation Antimalarials” (ACS Infect Dis, 2020) are described below.

In all, about 69,000 compounds went through this assay and about 8,600 (12%) showed an effect of 50% or more. This excerpt belongs to a sample that is enriched for strong results.

The subject of this experiment is Plasmodium berghei. Nature of the experiment: Screen against P. berghei liver stage (PbLuc), transformed with Luciferase, at 10uM. It is filed as functional, HepG2. The settings on record: tested at 10 uM.
As to `CNC(=O)c1cccc(CCNc2ccc(C#N)cn2)c1`, the INHIBITION came to -11%.
`C=C(C)COc1ccccc1CNCCc1c[nH]cn1`: the INHIBITION is recorded as 21.7%.
The figure for `O=C(C1CCOCC1)N1C[C@@H]2C[C@@H](c3nc(C4CC4)cs3)O[C@@H]2C1` is 31.8%; for `CC(C)N1CCOCC2(CN(Cc3cccs3)CCO2)C1` (stereo unspecified) it is 41.2%.
In the case of `CN(C)S(=O)(=O)N1CCCC(c2ccncn2)C1` (stereo unspecified) it was 25.6%; in that of `CCc1cc(CN(C)C(=O)c2cnn[nH]2)on1`, -47.9%.
The figure for `Cc1ccc(C(=O)Oc2cc(=O)n3cccc(C)c3n2)cc1` is 59.8%.
Consider `Cc1cc(C)nc(C2CCCN2c2ccnc(C)n2)n1` (stereo unspecified), for which the INHIBITION is 7.52%.
In the case of `COC(=O)c1ccc(NC(C)c2ccc3c(c2)CCC(=O)N3)nn1` (stereo unspecified) it was 19.7%; in that of `CCOc1ccc(C2SCC(=O)Nc3c2c(=O)[nH]n3C(CC)CC)cc1` (stereo unspecified), -19.7%.
With `Cc1nn(C)c2c(N3CCN(C(=O)C(C)C)CC3)ncnc12`, the INHIBITION came out at 10.1%.
As for `COc1cccc2sc(N(C)CC(=O)NCc3nc(C)no3)nc12`, the INHIBITION amounted to -14.9%.
As for `COc1ncccc1CN1CCC2(CC1)CN(c1ccccn1)CCO2`, the INHIBITION is given as 41.8%.
In the case of `CCc1nc(CN2CCOC(CN(C)c3cccnn3)C2)cs1` (stereo unspecified) it was -4.16%; in that of `O=C(CC1CC1)N[C@@H]1CN(C(=O)c2ccoc2)C[C@@H]2CCCO[C@@H]21`, 71.1%.
The figure for `Cc1ccc(N2CCCC(NCc3sccc3C)C2)nn1` (stereo unspecified) is 36.1%; for `Cc1noc(C)c1CN(C)Cc1csc(-c2ncccn2)n1` it is 62.8%.
With `Cc1cc(C)n(CC2CCCN2C(=O)c2ccc3nncn3c2)n1` (stereo unspecified), the INHIBITION is on record as -54.6%.
In the case of `CN1CC(c2n[nH]c(=O)n2-c2cccc(Cl)c2)CC1=O` (stereo unspecified) it was 58.9%; in that of `c1ccc(Cn2cc(CNc3ncnc4c3CCNCC4)cn2)cc1`, 23.6%; in that of `Cc1cccc(CN2C[C@@H]3C[C@H](C(=O)NCc4cccnc4)[C@H](C2)O3)c1`, 21.6%.
The figure for `COc1ccc2nc(CNC(=O)c3cc(C(C)C)on3)[nH]c2c1` is 27.5%.
In the case of `COc1cc(N2C[C@@H]3COC[C@]3(COCc3ccccn3)C2)ncn1` it was 68.4%.
`Cc1occc1C(=O)N1CCC2(CCN(C(=O)c3cccnc3)C2)CC1`: the INHIBITION is on record as 28.5%.
In the case of `c1cc(CN2C[C@H](OCC3CCOCC3)[C@H]3COC[C@H]32)co1` it was 57.3%; in that of `O=C(c1ccncc1)N1CCCn2nnc(Cn3cccn3)c2C1`, 33%; in that of `Cc1cnn(CC2CCCN2C(=O)CCCc2nc(C)no2)c1` (stereo unspecified), -45.8%.
Consider `O=C(c1ccc(Br)o1)N1CCN(Cc2ccc(F)cc2)CC1`, for which the INHIBITION is given as 62.5%.
The figure for `COCCc1noc(CN2CCCC2Cn2nc(C)cc2C)n1` (stereo unspecified) is 1.75%.
In the case of `c1ccc(N2CCOC3(CCCN(c4ncccn4)C3)C2)nc1` (stereo unspecified) it was 76.5%; in that of `COc1cccc2c1OCC(NC(=O)NC1CCN(C3CC3)CC1)C2` (stereo unspecified), -3.16%; in that of `CCN1CCC(CC(=O)NCc2nc(C)cc(C)n2)CC1`, 69.9%.
In the case of `CCCOCCn1ncc(N2CCCC2)cc1=O` it was -49.2%; in that of `N#CC1(NC(=O)CN2CCC(c3ccnn3CCO)CC2)CCCC1`, 37.9%.
`O=C(CN1CCCCC1Cn1cncn1)Nc1ccncc1` (stereo unspecified): the INHIBITION amounted to 23.2%.
As for `CN(C)S(=O)(=O)NCC(Cc1cccc(F)c1)N1CCNC1=O` (stereo unspecified), the INHIBITION was -15.3%.
In the case of `CCc1cc(N[C@@H]2CC[C@@H](N)C2)n2nc(C)c(C)c2n1`, the INHIBITION was -42.8%.
The figure for `CN(C)C(=O)c1cccc(CNc2ccc(C#N)cn2)c1` is 73.8%; for `CN(Cc1ccccc1)c1ccc(C(F)(F)F)cn1` it is 38.6%; for `CN1CCCC1c1nccnc1-c1ccc(C(=O)O)cc1` (stereo unspecified) it is -14.2%.
In the case of `O=C(Cn1ccc2cc(Br)ccc21)NC[C@@H]1CCCN2CCCC[C@H]12` it was 58.3%; in that of `Cc1csc(CN2CC[C@H]3C[C@H](c4noc(C)n4)O[C@@H]3C2)n1`, 42.5%; in that of `Nc1nc2c(c(N3CCCC(CN4CCCC4=O)C3)n1)CCNCC2` (stereo unspecified), 48.5%.
The figure for `CC(=O)N1CCC2(CCN(C(=O)c3ccc(C)c(C(F)(F)F)c3)CC2)C1` is 16.5%; for `Cn1cc2ncn(CCNc3cccnc3)c(=O)c2n1` it is 31.6%.
As to `CN(Cc1ccccc1)CC(O)Cn1cnc2sccc2c1=O` (stereo unspecified), the INHIBITION came to 10.675%.
The figure for `CN1CCCC(c2cncc(C(=O)NCc3ccccc3Cl)n2)C1` (stereo unspecified) is -54.1%; for `O=C(c1ccccn1)N1C[C@@H](OCc2cccnc2)[C@H]2OCCC[C@@H]21` it is -21.1%; for `CC(=O)NCCNC(=O)C1(N2CCCCC2)Cc2ccccc2C1` it is -46.4%.
In the case of `N#Cc1c(C2CC2)cc(-c2ccc(F)c(F)c2)nc1N` it was -42.8%.
The figure for `Cc1ccc2c(n1)N(Cc1ccncc1)CCN(S(C)(=O)=O)C2` is 36.9%; for `CCc1cc(N2CCC(n3cc(C(=O)NCC(C)C)nn3)CC2)ncn1` it is 71.4%; for `CC(=O)Nc1ccc(SCC(O)COCc2ccco2)cc1` (stereo unspecified) it is 26.9%.
Take `COCC1N(C(=O)N2CCOCC2)C2CCC1(O)CC2` (stereo unspecified): the INHIBITION is listed as 33.6%.
As to `CCN(C)C(=O)CCC(=O)c1cccs1`, the INHIBITION was 40.2%.
The figure for `CCN(c1ccc(C(=O)N2CCCC(C)C2)cc1)S(=O)(=O)CC` (stereo unspecified) is 10.1%.
In the case of `CC(O)CN1CCN(C(=O)CN(C)c2ccc(C#N)cn2)CC1` (stereo unspecified) it was 18.4%; in that of `CN(Cc1ccc(F)c(F)c1)Cc1cc2c(cc1Br)OCCO2`, -30%; in that of `O=C(c1ccccn1)N1C[C@H]2CC[C@@H](C1)N(C(=O)CCc1ccsc1)C2`, -16.5%.
In the case of `OC1(CN2CCCC2)COCCN(c2ncnc3[nH]ccc23)C1` (stereo unspecified) it was 19.3%; in that of `Cc1ccccc1C(C(=O)NCCS(C)(=O)=O)N(C)C` (stereo unspecified), 22.6%; in that of `COC(=O)[C@@H](Nc1nc(C2CCCC2)nc2c1cnn2C)[C@@H](C)O`, 10.9%.
On to `Cc1cnn(CCNCC(=O)NCCOc2ccccc2)c1`, for which the INHIBITION is 57.2%.
In the case of `Cc1[nH]c2nc(CNc3cccc(Cl)c3)nn2c(=O)c1C` it was -10.7%; in that of `Cc1cccc(Sc2nccn(C)c2=O)c1`, 20.3%.
In the case of `Cc1ccc(OCC(O)CN(C)CC(=O)NC(C)C)c(C)c1` (stereo unspecified) it was 33%.
In the case of `CCNc1nc2c(s1)C(=O)CN(C(=O)NCc1ccccc1)C2` it was 66.4%; in that of `CC(=O)c1ccc(NCc2cc3n(n2)CCCN(S(C)(=O)=O)C3)nc1`, 50.3%; in that of `O=C1COC2(CCN(Cc3cccs3)CC2)CN1c1cncnc1`, 67%.
Consider `COc1ccc(S(=O)(=O)N2CCC[C@@H]3CN(C(=O)C4CC4)C[C@@H]32)cc1F`, for which the INHIBITION came to 40.75%.
The figure for `Cc1ccc(F)c(N2CCCC(Nc3nccn4cnnc34)C2=O)c1` (stereo unspecified) is 52.7%; for `CC(C)c1cc(C2CCCN2C(=O)CN2C(=O)CCNC2=O)no1` (stereo unspecified) it is 5.91%; for `O=C(N[C@@H]1CN[C@@H]2CCCO[C@@H]21)c1cscn1` it is 11.4%.
In the case of `CC(NC(=O)c1cc(=O)n(C)c(=O)n1C)c1ccccc1-n1cccn1` (stereo unspecified), the INHIBITION is reported as 0.426%.
The figure for `Cc1ccc(-c2noc(C3CCN3C(=O)c3ccn(C)n3)n2)s1` (stereo unspecified) is 23.95%.
The figure for `Cc1cc(NCc2cccc(C#N)c2)ccc1C(N)=O` is -0.759%; for `COc1ccccc1OCCNS(=O)(=O)N1CCOCC1` it is 58.4%; for `COc1ccc(-n2cccn2)c(CN2CCC3(CCCNC3)C2)c1` (stereo unspecified) it is 13%.
Turning to `Cc1nc([C@@H]2C[C@@H]3CCN(C(=O)c4ccsc4)C[C@H]3O2)no1`, the INHIBITION is recorded as 18.5%.
`CCN(CC)CCNC(=O)c1cc(OC)c2ccoc2c1`: the INHIBITION came to 31.1%.
In the case of `CN(C)CCOCC1CN(CCN(C)C)Cc2ccnn2C1` (stereo unspecified), the INHIBITION stood at -4.23%.
`COC(=O)CNC(=O)c1c(-n2cnnn2)sc2c1CCCC2`: the INHIBITION is listed as -5.59%.
In the case of `O=C(c1ccc2c(c1)[nH]c(=O)n2C1CCCC1)N1CCC1` it was 21.1%; in that of `O=C(O)C1(n2ccnc2)CCN(Cc2cc3ccccc3o2)CC1`, 30.9%; in that of `O=C(Nc1ccccc1Cn1cccn1)N1CCC(N2CCCC2)C1` (stereo unspecified), 5.42%.
In the case of `Cc1csc(N2CCCN(C(=O)C(C)n3cncn3)CC2)n1` (stereo unspecified) it was 17.4%; in that of `c1cc2c(cc1OC[C@@H]1CCCN3CCCC[C@H]13)OCCO2`, 28.4%; in that of `O=C(CN1CCCCC1)N1CCC(c2cc(=O)n3c(n2)CCCCC3)C1` (stereo unspecified), -15.3%.
In the case of `CSC(C)Cc1c(-c2ccccc2)ncn1CCCNc1cccnc1` (stereo unspecified) it was 82.5%; in that of `CN(C)C(=O)c1c[nH]nc1C1CCN(S(=O)(=O)c2ccccc2)CC1`, -36.4%; in that of `CCCc1nc(N2CCCC(C)C2)c2c(n1)c(C)nn2CC` (stereo unspecified), 66.5%.
Turning to `CCc1nnc(NCc2cccc(OC)c2OC)o1`, the INHIBITION worked out at 50.2%.
The figure for `Cc1cnn(CC(C)NCc2ccc(C#N)cc2)c1` (stereo unspecified) is 32.8%; for `CS(=O)(=O)N1CC[C@]2(C[C@H](Oc3ccccn3)CO2)C1` it is -23.4%; for `COc1ccc(CN(C)[C@@H]2CN(C(=O)c3cccnc3)C[C@H]2O)cc1` it is 52%.
With `COC1CCN(S(=O)(=O)N2CCCC2c2ccco2)CC1` (stereo unspecified), the INHIBITION worked out at 49%.
Consider `COc1ccc(-c2cc(C3CCCNC3)ccn2)cc1` (stereo unspecified), for which the INHIBITION was -3.02%.
The figure for `CN(Cc1cccc(F)c1)S(=O)(=O)N1CCOCC1` is -26.1%.
The figure for `Clc1cccc(-n2cnnn2)c1N1CCCC1` is 11%; for `CCOC1COC2(CCN(CC3CC3)CC2)C1` (stereo unspecified) it is 26.7%.
In the case of `CC1CCN(Cc2c(C(C)C)[nH]c3ncccc23)CC1` it was 8.12%; in that of `Cc1nnc(N2CCc3cncnc3C2)c(C#N)c1C`, -5.08%.
With `Cc1ccccc1C1(C(=O)NCCN(C)C)CCOCC1`, the INHIBITION is on record as 18.9665%.
The figure for `CCCc1nc(NCCCOC)c2c(n1)c(C)nn2CC` is 29.18%; for `O=C(NC1COC2(CCN(CC3CCC3)CC2)C1)c1ccccn1` (stereo unspecified) it is -7.59%; for `CN(Cc1ccco1)Cc1ccccc1CNC(=O)c1c[nH]nn1` it is -1.28%.
In the case of `Cc1cccc(OCC(=O)NS(=O)(=O)Cc2ccccc2)c1` it was 22.9%; in that of `COCCNC(=O)[C@H]1C[C@H]2OCC[C@H]2N(Cc2ccoc2)C1`, 31.1%.
In the case of `C[C@@H](O)CNC(=O)c1nc(CC(=O)Nc2cccc(C(F)(F)F)c2)no1` it was 29.9%.
`CC1=C(C(=O)N(C)Cc2noc3c2CCCC3)C(C)NC(=O)N1` (stereo unspecified): the INHIBITION is 11.8%.
In the case of `CCc1nnc2n1CCN(C(=O)CN(C)C1CC1)C2` it was 51.1%.
